Source: PubChem (Broad Institute)
A selection: hits, their analogues and other compounds. The true share with any hit is near 7.9%.
Hedgehog inh – Hedgehog pathway signaling inhibitors, primary screen, luminescence, Shh-LIGHT2 cells, Gli-luciferase; inhibition, % (concentration not given with the values); 2.1% of 22,000 active; Shh-LIGHT2 Gli-luciferase reporter, 30 h;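 active = mean inhibition across valid replicates above about 65%, limit read from the data; inconclusive = mean under the limit, yet half or more replicates past it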;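 also: pathway switched on by Shh-conditioned medium diluted 1 in 25 in low serum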
MITF inh – inhibitors of MITF, primary screen, MITF inhibitor project, cell-based, luminescence. TRPM1 promoter luciferase, 24 h. inhibition, % (test concentration not listed). 0.28% of 37,000 active; in the data active = inhibition above about 85%; inconclusive = no clear call, values can overlap the other calls; inactive = below about 68%;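 also: human melanocyte line stably carrying TRPM1 promoter luciferase reporter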
NOMO-1 viab – NOMO-1 AML cell viability reduction, primary screen, STK33 inhibitor project, CellTiter-Glo luminescence. NOMO-1 AML viability, 72 h. inhibition, % (test concentration not listed). 7.5% of 37,000 active. AID 2330, 2010; in the data active = inhibition above about 80%; inconclusive = no clear call, values can overlap the other calls
PD-1 reversal – activators reversing PD-1 mediated T-cell inhibition, primary screen, luminescence, primary human CD4 T cells, PD-L1 beads | CellTiter-Glo 96 h | activation, % (no concentration beside the values) | 29,000 tested, under 10 active; call rule not given here;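 also: 0% = median vehicle wells and 100% = positive control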
The depositor's hits bear a star; ? = inconclusive; . = no result shown.

SMILES | Hedgehog inh | MITF inh | NOMO-1 viab | PD-1 reversal
C[C@H]1CN([C@@H](C)CO)C(=O)Cc2cc(NC(=O)C3CCCCC3)ccc2O[C@H]1CN(C)CC1CCCCC1 | 27 | -11 | 22 | -1
N#CC(=S)Nc1ccc(F)cc1 | 35 | 42 | 49 | -1
CC(C)NC(=O)Nc1ccc2c(c1)C(=O)N([C@H](C)CO)C[C@H](C)[C@@H](CN(C)Cc1ccc(-c3ccccc3)cc1)O2 | 11 | 7 | 10 | -1
O=C(Nc1nc(-c2ccccc2)nc2c1C(=O)CCC2)c1ccccc1 | 29 | -25 | -8 | 0
C=C(C(=O)O[C@H]1C/C=C(/C)C[C@H](O)[C@H]2[C@H](C)C(=O)O[C@@H]2/C=C\1C)[C@@H]1CCC(=C)[C@@H]2C[C@H](O[C@@H]3O[C@H](CO)[C@@H](O)[C@H](O)[C@H]3O)C(=C)[C@@H]2C1 | 13 | 14 | 118* | -2
C[C@@H]1CN([C@@H](C)CO)C(=O)c2cc(NC(=O)Nc3ccccc3)ccc2O[C@@H]1CN(C)Cc1ccc(C(=O)Nc2ccccc2N)cc1 | . | 28 | 111* | -3
Cc1cc(C(=O)Nc2cccc3c2O[C@@H](CN(C)Cc2ccc(Cl)c(Cl)c2)[C@@H](C)CN([C@H](C)CO)C3=O)n(C)n1 | 49 | 26 | 92* | -6
O=C(CC1(O)C(=O)N(C/C=C/c2ccccc2)c2ccccc21)c1ccccn1 (stereo unspecified) | . | -15 | 123* | -6
C/C=C(/C)C(=O)OC1c2c(ccc3ccc(=O)oc23)OC(C)(C)C1OC(=O)/C(C)=C\C (stereo unspecified) | 61 | 30 | 111* | -7
C=C(CO)C(=O)O[C@H]1C[C@H]2C(=C)C[C@H](OC(=O)C(=C)CO)[C@H]3C(=C)C(=O)O[C@@H]3[C@H]2C1=C | -45 | 56 | 117* | 3
COc1ccc(S(=O)(=O)Nc2ccc3c(c2)C(=O)N([C@@H](C)CO)C[C@@H](C)[C@H](CN(C)Cc2ccc(Oc4ccccc4)cc2)O3)cc1 | . | 37 | 108* | -2
COC(=O)c1c(NC(=O)CSc2ncn[nH]2)sc2c1CCCC2 | . | 18 | 32 | -2
O=c1cc(-c2ccccc2)oc2cc(O)ccc12 | -18 | -56 | -7 | -1
C[C@H]1CN([C@@H](C)CO)C(=O)c2cccc(NC(=O)CCCCCC(=O)Nc3ccccc3N)c2O[C@H]1CN(C)S(=O)(=O)c1ccc(Cl)cc1 | . | 42 | 115* | 0
Cc1noc(C)c1S(=O)(=O)Nc1ccc2c(c1)C(=O)N([C@H](C)CO)C[C@@H](C)[C@@H](CN(C)Cc1ccc(Oc3ccccc3)cc1)O2 | 43 | 9 | 105* | -2
COc1ccc2c(=S)c(-c3cc4ccccc4o3)c(C)oc2c1 | -64 | -11 | 7 | 2
C[C@H](CO)N1C[C@H](C)[C@@H](CN(C)C(=O)Nc2ccc(C(F)(F)F)cc2)Oc2ccc(NC(=O)Nc3ccc(F)cc3)cc2C1=O | -18 | 16 | 19 | -2
COc1cc(C2c3c(cc(OC)c(O)c3OC)CC(CO)C2CO[C@@H]2O[C@H](CO)[C@@H](O)[C@H](O)[C@H]2O)cc(OC)c1O (stereo partly specified) | -16 | 17 | -7 | 0
C[C@@H]1CCCCO[C@@H](CN(C)CC2CCCCC2)[C@@H](C)CN([C@H](C)CO)C(=O)c2cc(NC(=O)c3ccccc3)ccc2O1 | . | 27 | 117* | 0
C[C@@H]1CCCCO[C@H](CN(C)CC2CCCCC2)[C@@H](C)CN([C@H](C)CO)C(=O)c2cc(NC(=O)Nc3cccc4ccccc34)ccc2O1 | 30 | 1 | 128* | -9
CCN1CCN(C(=O)CSc2nc(-c3ccc(OC)c(OC)c3)cc(C(F)(F)F)n2)CC1 | . | 23 | 70 | -2
CC(=O)N[C@H]1[C@H](O[C@@H]2[C@@H](O)[C@H](C)O[C@@H](Oc3ccc4c(=O)c(-c5ccc(O)cc5)coc4c3)[C@@H]2O)O[C@H](CO)[C@@H](O[C@@H]2O[C@@H](C)[C@H](O)[C@@H](O)[C@H]2O)[C@@H]1O | 16 | -11 | -13 | -1
CC(C)c1ccc2oc(-c3ccc(Cl)c(NC(=O)COc4ccc([N+](=O)[O-])cc4)c3)nc2c1 | . | 19 | 110* | -6
COc1cccc(NC(=O)CSc2nnc(-c3cccc(OC)c3)n2-c2ccc(Cl)cc2)c1 | . | 3 | 18 | 1
O=C1CC(c2ccccc2)C(=O)N1c1cc(Cl)cc(Cl)c1 (stereo unspecified) | -24 | -14 | -3 | -1
SMILES | Hedgehog inh | MITF inh | NOMO-1 viab | PD-1 reversal
COc1ccc(CN(C)C[C@@H]2OCCCC[C@@H](C)Oc3ccc(NC(=O)Nc4ccc(C(F)(F)F)cc4)cc3C(=O)N([C@H](C)CO)C[C@@H]2C)cc1 | 21 | -5 | 113* | -5
C[C@H](CO)N1C[C@H](C)[C@H](CN(C)C(=O)Nc2ccc3c(c2)OCO3)Oc2ccc(NC(=O)Nc3ccc(C(F)(F)F)cc3)cc2C1=O | 7 | 18 | 99* | -2
C[C@@H]1CN([C@H](C)CO)C(=O)Cc2cc(NC(=O)CCCCCC(=O)Nc3ccccc3N)ccc2O[C@@H]1CN(C)Cc1ccncc1 | . | 4 | 24 | 0
Cc1ccc(C(=O)Nc2ccccc2)c(C)n1 | -38 | -83 | 4 | -1
O=C1c2ccccc2O[C@@H](c2ccc(Cl)cc2)[C@@H]1O | -35 | -3 | 114* | -3
C[C@@H]1CN([C@H](C)CO)C(=O)c2cc(NS(=O)(=O)c3ccc(Cl)cc3)ccc2O[C@@H]1CN(C)Cc1ccc(-c2ccccc2)cc1 | . | 26 | 109* | -1
C[C@H](CO)N1C[C@H](C)[C@H](CN(C)Cc2ccc(C(=O)Nc3ccccc3N)cc2)Oc2ccc(NS(=O)(=O)c3ccccc3)cc2C1=O | . | -5 | 109* | -1
C[C@H]1CN([C@@H](C)CO)C(=O)Cc2cc(NC(=O)Cc3cn(C)c4ccccc34)ccc2O[C@H]1CN(C)Cc1ccc(C(F)(F)F)cc1 | 7 | 28 | 83* | .
CC(C)(C)c1ccc(C(O)CCCN2CCC(C(O)(c3ccccc3)c3ccccc3)CC2)cc1 (stereo unspecified) | 28 | -3 | 142* | -21
COC(=O)c1cccc(C(=O)Nc2ccc(F)cc2)n1 | . | 1 | ? | 1
C[C@@H]1CN([C@@H](C)CO)C(=O)c2cc(NS(=O)(=O)c3ccc(F)cc3)ccc2O[C@@H]1CN(C)Cc1ccc(Cl)c(Cl)c1 | . | 65 | 110* | -3
CC(Oc1ccccc1)C(=O)Nc1cc([N+](=O)[O-])ccc1O (stereo unspecified) | . | 100* | 3 | 0
C=C1C(=O)O[C@@H]2[C@H]3C(=C)[C@@H](O[C@@H]4O[C@H](CO)[C@@H](OC(=O)/C=C/c5ccc(O)c(O)c5)[C@H](O)[C@H]4O)C[C@H]3C(=C)C[C@@H](O)[C@@H]12 | -14 | . | . | .
COc1ccc(C2=Nc3ccccc3SC(c3ccccc3)C2)cc1 (stereo unspecified) | 80* | -3 | 113* | -1
C[C@H](CO)N1C[C@H](C)[C@H](CN(C)C(=O)Nc2cccc3ccccc23)Oc2c(NC(=O)Nc3ccc(C(F)(F)F)cc3)cccc2C1=O | -8 | 35 | 77 | .
COc1ccc(Nc2nc(NC(C)(C)C)nc(OC)n2)c(OC)c1 | . | 14 | -8 | .
